# PubChem BioAssay
# Values joined by “and” are separate entries in the source; they are usually repeats but may differ in a detail not shown here. Equal entries are not always repeated. Active and inactive are the calls of the source.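 How the source made its calls: active means compounds whose cell count with miR-34 switched on is under 0.7 times the count with it off; inactive means the rest.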
# Assay: viability loss with induced miR-34 in A549 – imaging, A549 dox-inducible miR-34, nuclei and caspase counts, primary screen (AID 1347080); further: test concentration not given here
# Conditions: A549 miR-34 inducible, Hoechst nuclei count, 48 h; stronger effect = lower value
row,SMILES,fold change
1,CNc1ccc2oc(C[C@@H]3OC4(CC[C@@H]3C)O[C@H](C(C)C(=O)c3ccc[nH]3)[C@H](C)C[C@H]4C)nc2c1C(=O)O (stereo not given in full),1.33 (inactive)
2,CCC1(C)CC(=O)NC(=O)C1,0.856 (inactive) and 0.868 (inactive)
3,C[C@]12CC[C@@H](O)C[C@@H]1CC[C@@H]1[C@@H]2CC[C@]2(C)C(=O)CC[C@@H]12,0.869 (inactive)
4,Oc1ccc2c3c1O[C@H]1c4oc5ccccc5c4C[C@@]4(O)[C@@H](C2)N(CC2CC2)CC[C@]314,0.915 (inactive)
5,C[C@]12CC[C@H]3[C@@H](CC[C@]4(O)C[C@@H](O)CC[C@]34C=O)[C@@]1(O)CC[C@@H]2C1=CC(=O)OC1,1.08 (inactive)
6,C[C@]12CCC(=O)CC1CCC1C2CC[C@@]2(C)C1CC[C@]2(C)O (stereo not given in full),0.938 (inactive)
7,C[C@]12CCC(=O)C=C1CC[C@@H]1[C@@H]2C(=O)C[C@]2(C)C(=O)CC[C@@H]12,0.907 (inactive)
8,CN1C[C@H](CO)C=C2c3cccc4[nH]cc(c34)C[C@H]21,0.809 (inactive)
9,C[C@]12CCC3[C@@H](CC[C@@H]4C[C@H](O)CC[C@]34C)[C@@H]1CCC2=O (stereo not given in full),0.895 (inactive)
10,CCOC(=O)c1cncn1[C@@H](C)c1ccccc1,0.937 (inactive)
11,Clc1ccc(C(Cn2ccnc2)OCc2csc3c(Cl)cccc23)c(Cl)c1 (stereo not given),0.952 (inactive) and 0.861 (inactive)
12,C[C@]12CC[C@H](O)C[C@H]1CC[C@@H]1[C@@H]2C[C@@H](O)[C@]2(C)[C@@H](C3=CC(=O)OC3)CC[C@]12O,0.713 (inactive)
13,C[C@]12Cc3cn[nH]c3CC1CCC1C2CC[C@@]2(C)C1CC[C@]2(C)O (stereo not given in full),0.922 (inactive)
14,CC1CCCC(O)CCCCCc2cc(O)cc(O)c2C(=O)O1 (stereo not given),0.901 (inactive)
15,C#CC(C)(O)CC (stereo not given),0.85 (inactive)
16,CCC(=O)OC(Cc1ccccc1)(c1ccccc1)C(C)CN(C)C (stereo not given),0.896 (inactive)
17,CN[C@@H]1[C@@H](O)[C@@H](O[C@@H]2[C@@H](O)[C@H](O[C@H]3O[C@H]([C@@H](C)NC)CC[C@H]3N)[C@@H](N)C[C@H]2N)OC[C@]1(C)O,0.872 (inactive)
18,CN[C@@H]1[C@@H](O)[C@@H](O[C@@H]2[C@@H](O)[C@H](O[C@H]3O[C@H]([C@@H](C)NC)CC[C@H]3N)[C@@H](N)C[C@H]2N)OC[C@]1(C)O (tested in a mixture with another compound),1.02 (inactive)
19,Oc1ccc2c3c1OC1C(O)CC[C@@]4(O)C(C2)N(CC2CCC2)CC[C@]314 (stereo not given in full),0.877 (inactive)
20,C[C@]12CC(=CO)C(=O)CC1CCC1C2CC[C@@]2(C)C1CC[C@]2(C)O (stereo not given in full),0.96 (inactive)
21,C[C@]12CC[C@H](O)C[C@H]1CC[C@@H]1[C@@H]2CC[C@]2(C)[C@@H](C3=CC(=O)OC3)CC[C@]12O,0.981 (inactive)
22,CCC(C)(C)O,0.953 (inactive)
23,Nc1cc2c(ncn2CCOCP(=O)(O)O)c(=O)[nH]1,1.06 (inactive)
24,CCCCCC[C@H]1C(=O)O[C@H](C)C(NC(=O)c2cccc(NC=O)c2O)C(=O)O[C@@H](C)[C@@H]1OC(=O)CC(C)C (stereo not given in full),1.21 (inactive)
25,C[C@]12CCC(O)CC1=CCC1C2CC[C@@]2(C)C1CC[C@]2(C)O (stereo not given in full),0.929 (inactive)
26,CC(C)(O)C1C2OC(=O)C1[C@]1(O)CC3O[C@]34C(=O)OC2[C@]14C (stereo not given in full) (tested in a mixture with another compound),0.954 (inactive)
27,CC(=O)OCC(=O)[C@H]1CC[C@H]2[C@@H]3CC[C@H]4C[C@H](O)CC[C@]4(C)[C@H]3C(=O)C[C@]12C,0.969 (inactive)

# Same assay, conditions: A549 miR-34 inducible, Hoechst nuclei count, 48 h; stronger effect = lower value; cell number ratio, induced over uninduced
row,SMILES,fold change
1,CNC1CC(c2ccc(Cl)c(Cl)c2)c2ccccc21 (stereo not given),0.956 (inactive)
2,CCCCCN(C)CCC(O)(P(=O)(O)O)P(=O)(O)O,0.977 (inactive) and 0.868 (inactive)
3,C[N+]1(C)C2CC[C@H]1CC(OC(=O)C(CO)c1ccccc1)C2 (stereo not given in full),0.955 (inactive)
4,O=C1OCCN1N=Cc1ccc([N+](=O)[O-])o1,0.869 (inactive)
5,CN1[C@@H]2CC[C@H]1CC(OC(=O)C1C=Nc3ccccc31)C2 (stereo not given in full),0.853 (inactive) and 0.904 (inactive)
6,CCC1=C[C@@H]2CN3CCc4c([nH]c5ccccc45)[C@@](C(=O)OC)(C2)[C@@H]13,0.949 (inactive) and 0.823 (inactive)
7,C(#CCN1CCCC1)CN1CCCC1,0.85 (inactive)
8,CN1[C@@H]2CC[C@H]1CC(OC1c3ccccc3CCc3ccccc31)C2 (stereo not given in full),0.913 (inactive)
9,C[N+]1([O-])[C@@H]2CC(OC(=O)[C@H](CO)c3ccccc3)C[C@H]1[C@@H]1O[C@@H]12 (stereo not given in full),0.882 (inactive)
10,CCC1C(=O)OCC1Cc1cncn1C (stereo not given),0.926 (inactive) and 0.807 (inactive) and 0.899 (inactive)
11,CN1CC[C@@]2(C)c3cc(O)ccc3N(C)[C@H]12,0.908 (inactive)
12,C=C(C)[C@@H]1C2C(=O)O[C@H]1[C@H]1OC(=O)[C@@]34OC3C[C@]2(O)[C@@]14C (stereo not given in full),0.887 (inactive)
13,Oc1cc2c(cc1O)C1c3ccccc3CNC1CC2 (stereo not given),0.881 (inactive)
